Experimental data reported in the supplement of paper PMC11732987, “Enantioselective OTUD7B fragment discovery through chemoproteomics screening and high-throughput optimisation” (Communications Chemistry, 2025).

Experiments:
Test in all cases: log2 ratio of Biotin-Ahx-Ub-VS probe labelling (fragment/DMSO); higher = less target engagement (more negative = stronger competition), active = hit call of the paper (q ≤ 0.05, log2 ratio ≤ -1)
Conditions in all cases: compound concentration: 200 uM; treatment time: 3 h
ALG13 = molecular target: T1, ALG13 (UniProt Q9NP73)
T1 sequence (whole entry): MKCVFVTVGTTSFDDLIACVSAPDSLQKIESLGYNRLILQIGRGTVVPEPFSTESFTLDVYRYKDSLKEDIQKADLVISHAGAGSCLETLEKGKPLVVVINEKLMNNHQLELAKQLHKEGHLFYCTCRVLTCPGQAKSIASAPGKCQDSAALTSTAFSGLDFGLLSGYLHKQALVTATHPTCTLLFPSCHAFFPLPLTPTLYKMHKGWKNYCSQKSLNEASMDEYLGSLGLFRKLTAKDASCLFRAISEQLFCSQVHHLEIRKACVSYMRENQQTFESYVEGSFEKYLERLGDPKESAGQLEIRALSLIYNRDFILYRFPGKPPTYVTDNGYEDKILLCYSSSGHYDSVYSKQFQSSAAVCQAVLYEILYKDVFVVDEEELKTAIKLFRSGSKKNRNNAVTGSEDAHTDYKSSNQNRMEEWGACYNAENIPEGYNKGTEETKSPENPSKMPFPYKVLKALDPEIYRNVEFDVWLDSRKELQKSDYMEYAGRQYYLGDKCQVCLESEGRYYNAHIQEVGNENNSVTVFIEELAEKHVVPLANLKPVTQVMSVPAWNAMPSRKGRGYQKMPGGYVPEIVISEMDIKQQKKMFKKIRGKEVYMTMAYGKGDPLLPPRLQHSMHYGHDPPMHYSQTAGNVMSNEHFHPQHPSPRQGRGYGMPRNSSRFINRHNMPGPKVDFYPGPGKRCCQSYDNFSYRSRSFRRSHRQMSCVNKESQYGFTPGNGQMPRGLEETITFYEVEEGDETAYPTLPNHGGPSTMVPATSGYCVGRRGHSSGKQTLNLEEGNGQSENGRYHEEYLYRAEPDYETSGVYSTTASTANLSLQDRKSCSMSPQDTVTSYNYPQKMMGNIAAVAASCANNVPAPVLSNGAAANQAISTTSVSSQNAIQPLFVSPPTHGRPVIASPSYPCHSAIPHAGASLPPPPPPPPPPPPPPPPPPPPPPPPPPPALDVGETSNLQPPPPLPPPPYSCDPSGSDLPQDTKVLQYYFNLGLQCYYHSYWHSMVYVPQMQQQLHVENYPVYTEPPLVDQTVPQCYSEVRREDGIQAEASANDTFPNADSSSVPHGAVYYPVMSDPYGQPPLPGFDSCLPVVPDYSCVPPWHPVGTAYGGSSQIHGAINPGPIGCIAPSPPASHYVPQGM
Method in brief: (§1)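 Triplicate samples of HEK293T lysate, 495 µg each, received fragment at 200 µM or vehicle for 3 h, followed by Biotin-Ahx-Ub-VS (0.5 µM final) for 1 h. After NeutrAvidin enrichment of labelled DUBs and LysC/trypsin digestion, peptides were run by diaPASEF LC-MS/MS. The values are average log2 fragment/vehicle ratios from global-median-normalised Spectronaut label-free quantities, tested by unpaired t-test on proteins having ≥2 unique peptides.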

ATXN3 = ATXN3 (UniProt P54252)
ATXN3, sequence (P54252 whole entry): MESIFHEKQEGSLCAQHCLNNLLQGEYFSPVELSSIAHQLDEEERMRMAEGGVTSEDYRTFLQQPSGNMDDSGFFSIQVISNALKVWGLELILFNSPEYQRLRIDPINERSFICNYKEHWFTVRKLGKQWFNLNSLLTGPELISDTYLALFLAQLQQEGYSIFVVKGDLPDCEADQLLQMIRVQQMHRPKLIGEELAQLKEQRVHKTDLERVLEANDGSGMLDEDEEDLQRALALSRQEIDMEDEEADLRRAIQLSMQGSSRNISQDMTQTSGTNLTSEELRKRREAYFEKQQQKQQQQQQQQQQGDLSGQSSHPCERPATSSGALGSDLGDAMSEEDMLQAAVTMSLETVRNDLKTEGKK
Method in brief: as §1

BAP1 = molecular target: T2, BAP1 (UniProt Q92560)
T2 sequence (whole entry): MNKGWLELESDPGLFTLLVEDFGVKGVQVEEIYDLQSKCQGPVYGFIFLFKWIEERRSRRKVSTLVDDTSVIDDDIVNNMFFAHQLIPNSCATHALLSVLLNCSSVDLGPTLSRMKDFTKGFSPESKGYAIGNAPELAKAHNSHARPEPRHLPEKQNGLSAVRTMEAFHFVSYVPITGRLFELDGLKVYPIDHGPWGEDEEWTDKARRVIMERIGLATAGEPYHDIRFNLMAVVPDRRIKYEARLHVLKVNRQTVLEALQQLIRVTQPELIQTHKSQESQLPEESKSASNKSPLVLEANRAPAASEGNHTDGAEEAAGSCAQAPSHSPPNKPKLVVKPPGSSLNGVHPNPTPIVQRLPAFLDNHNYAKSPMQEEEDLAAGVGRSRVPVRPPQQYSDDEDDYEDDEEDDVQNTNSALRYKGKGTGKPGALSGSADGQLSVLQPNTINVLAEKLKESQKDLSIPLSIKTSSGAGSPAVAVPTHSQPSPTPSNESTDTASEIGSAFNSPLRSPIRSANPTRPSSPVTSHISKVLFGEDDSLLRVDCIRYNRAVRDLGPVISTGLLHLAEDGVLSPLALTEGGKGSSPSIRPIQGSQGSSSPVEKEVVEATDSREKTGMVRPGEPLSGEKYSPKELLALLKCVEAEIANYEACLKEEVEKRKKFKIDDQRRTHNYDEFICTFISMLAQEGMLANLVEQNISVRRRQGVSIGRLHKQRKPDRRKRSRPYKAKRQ
Method in brief: as §1

EIF3F = EIF3F (UniProt O00303)
EIF3F, sequence (O00303 whole entry): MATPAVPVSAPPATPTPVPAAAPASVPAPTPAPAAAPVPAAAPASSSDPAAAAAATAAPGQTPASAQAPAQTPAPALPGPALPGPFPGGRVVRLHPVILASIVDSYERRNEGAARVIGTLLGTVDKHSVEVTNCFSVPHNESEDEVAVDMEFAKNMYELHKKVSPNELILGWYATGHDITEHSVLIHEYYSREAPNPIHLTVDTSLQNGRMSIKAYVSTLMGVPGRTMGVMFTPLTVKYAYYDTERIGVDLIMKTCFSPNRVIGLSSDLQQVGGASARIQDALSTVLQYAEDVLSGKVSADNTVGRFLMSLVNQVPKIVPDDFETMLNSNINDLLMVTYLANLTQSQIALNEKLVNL
Method in brief: as §1

EIF3H = EIF3H (UniProt O15372)
EIF3H, sequence (O15372 whole entry): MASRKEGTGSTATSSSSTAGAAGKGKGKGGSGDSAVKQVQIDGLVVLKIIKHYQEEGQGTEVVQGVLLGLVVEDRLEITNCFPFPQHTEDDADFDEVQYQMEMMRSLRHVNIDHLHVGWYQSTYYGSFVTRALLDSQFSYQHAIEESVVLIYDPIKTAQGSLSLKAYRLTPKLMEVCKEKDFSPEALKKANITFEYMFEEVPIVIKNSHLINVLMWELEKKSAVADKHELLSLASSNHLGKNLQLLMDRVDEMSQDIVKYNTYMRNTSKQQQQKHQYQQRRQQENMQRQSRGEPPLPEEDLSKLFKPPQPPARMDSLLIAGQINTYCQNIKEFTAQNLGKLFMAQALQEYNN
Method in brief: as §1

FAM105A = molecular target: T3, FAM105A (UniProt Q9NUU6)
T3 sequence (whole entry): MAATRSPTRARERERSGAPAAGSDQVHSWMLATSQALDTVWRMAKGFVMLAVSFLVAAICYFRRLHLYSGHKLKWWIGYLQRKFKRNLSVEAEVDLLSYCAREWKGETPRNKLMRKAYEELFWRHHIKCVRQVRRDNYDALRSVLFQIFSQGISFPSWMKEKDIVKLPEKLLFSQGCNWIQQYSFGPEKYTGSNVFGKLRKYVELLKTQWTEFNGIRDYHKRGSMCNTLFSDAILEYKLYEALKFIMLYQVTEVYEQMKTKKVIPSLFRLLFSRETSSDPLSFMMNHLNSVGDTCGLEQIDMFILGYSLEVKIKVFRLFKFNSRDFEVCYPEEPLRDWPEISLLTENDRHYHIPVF
Method in brief: as §1

OTUB1 = OTUB1 (UniProt Q96FW1)
OTUB1, sequence (Q96FW1 whole entry): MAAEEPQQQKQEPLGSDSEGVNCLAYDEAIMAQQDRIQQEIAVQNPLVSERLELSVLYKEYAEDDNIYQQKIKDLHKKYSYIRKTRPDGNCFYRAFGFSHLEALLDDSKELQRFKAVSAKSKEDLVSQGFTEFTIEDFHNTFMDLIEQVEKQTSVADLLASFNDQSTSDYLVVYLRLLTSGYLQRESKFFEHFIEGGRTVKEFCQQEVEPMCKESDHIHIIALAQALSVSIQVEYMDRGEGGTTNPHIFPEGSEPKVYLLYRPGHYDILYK
Method in brief: as §1

OTUD4 = molecular target: T4, OTUD4 (UniProt Q01804)
T4 sequence (whole entry): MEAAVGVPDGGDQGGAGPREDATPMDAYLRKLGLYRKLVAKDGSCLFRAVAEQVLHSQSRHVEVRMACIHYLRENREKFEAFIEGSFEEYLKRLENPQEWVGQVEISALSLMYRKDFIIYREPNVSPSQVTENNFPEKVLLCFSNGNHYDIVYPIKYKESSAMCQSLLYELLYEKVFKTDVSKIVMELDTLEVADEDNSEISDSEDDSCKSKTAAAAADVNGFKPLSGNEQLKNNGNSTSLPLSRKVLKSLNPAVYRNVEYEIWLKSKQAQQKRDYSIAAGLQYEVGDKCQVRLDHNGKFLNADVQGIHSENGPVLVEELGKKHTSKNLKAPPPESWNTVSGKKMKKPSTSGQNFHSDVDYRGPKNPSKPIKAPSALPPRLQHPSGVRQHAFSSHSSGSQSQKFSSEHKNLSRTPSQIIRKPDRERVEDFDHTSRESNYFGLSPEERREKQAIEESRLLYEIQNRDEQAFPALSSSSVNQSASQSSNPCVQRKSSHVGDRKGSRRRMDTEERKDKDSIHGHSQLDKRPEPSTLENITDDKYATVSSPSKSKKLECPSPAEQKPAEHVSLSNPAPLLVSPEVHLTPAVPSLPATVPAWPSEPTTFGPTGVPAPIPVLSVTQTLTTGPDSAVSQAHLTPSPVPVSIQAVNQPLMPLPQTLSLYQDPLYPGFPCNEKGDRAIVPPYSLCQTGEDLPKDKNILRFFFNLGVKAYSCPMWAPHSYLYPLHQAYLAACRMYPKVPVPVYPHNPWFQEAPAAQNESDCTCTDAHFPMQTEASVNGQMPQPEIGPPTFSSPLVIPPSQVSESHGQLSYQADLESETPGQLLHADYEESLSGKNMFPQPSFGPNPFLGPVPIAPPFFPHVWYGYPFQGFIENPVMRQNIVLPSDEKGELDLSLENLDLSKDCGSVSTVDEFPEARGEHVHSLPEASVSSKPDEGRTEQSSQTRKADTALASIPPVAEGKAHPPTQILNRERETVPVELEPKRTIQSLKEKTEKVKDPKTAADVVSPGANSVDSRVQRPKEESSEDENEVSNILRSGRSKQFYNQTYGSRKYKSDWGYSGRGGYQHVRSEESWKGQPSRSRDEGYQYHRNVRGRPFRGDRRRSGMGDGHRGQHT
Method in brief: as §1

OTUD5 = molecular target: T5, OTUD5 (UniProt Q96G74)
T5 sequence (whole entry): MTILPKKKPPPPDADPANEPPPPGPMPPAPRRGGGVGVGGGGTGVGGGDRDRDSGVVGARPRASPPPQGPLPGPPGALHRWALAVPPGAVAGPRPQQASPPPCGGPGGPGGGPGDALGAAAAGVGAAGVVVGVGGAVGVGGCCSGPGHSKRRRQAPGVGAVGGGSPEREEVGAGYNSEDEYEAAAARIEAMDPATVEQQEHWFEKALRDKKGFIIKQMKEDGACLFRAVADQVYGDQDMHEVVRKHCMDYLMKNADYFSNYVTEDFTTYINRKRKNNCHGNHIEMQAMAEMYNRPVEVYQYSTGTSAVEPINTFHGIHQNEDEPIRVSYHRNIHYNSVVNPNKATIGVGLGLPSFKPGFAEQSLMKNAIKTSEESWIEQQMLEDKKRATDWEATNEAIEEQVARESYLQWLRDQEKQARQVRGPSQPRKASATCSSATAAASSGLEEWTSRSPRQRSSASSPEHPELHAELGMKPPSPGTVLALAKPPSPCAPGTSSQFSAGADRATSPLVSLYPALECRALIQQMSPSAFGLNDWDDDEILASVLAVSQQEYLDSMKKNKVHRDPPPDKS
Method in brief: as §1

Measured: log2 ratio of Biotin-Ahx-Ub-VS probe labelling

Cc1c(C#N)c(NC(=O)CCl)n(Cc2ccco2)c1C
active: BAP1 -3.61
inactive: ALG13 0.126 | ATXN3 -0.609 | EIF3F -0.174 | EIF3H -0.447 | FAM105A -0.107 | OTUB1 0.0458 | OTUD4 -0.292 | OTUD5 -0.61
